Here are results for nine compounds from PubChem BioAssay (NCI).

Holding throughout (assay): NCI-60 one-dose screen, 48 h (100 = growth as untreated, 0 = no growth, -100 = all killed)
The subject of one assay is NCI-H23 lung. Particulars: 10 µM unless noted.
In the next assay the test system is NCI-H226 lung. The note with it: 10 µM unless noted.
The test system of a further assay is NCI-H322M lung. The note with it: 10 µM unless noted.
The test system of another assay is HOP-62 NSCLC. The note with it: 10 µM unless noted.
The next assay relates to A549/ATCC NSCLC. Particulars: 10 µM unless noted.
A further assay has as its system 786-0 renal. Particulars: 10 µM unless noted.
A further assay relates to COLO 205 colon. Particulars: 10 µM unless noted.
For another assay, the system named is DU-145 prostate. The note with it: 10 µM unless noted.
The next assay deals with MALME-3M melanoma. Particulars: 10 µM unless noted.
The next assay has as its system MDA-MB-231 breast. The note with it: 10 µM unless noted.
The next assay concerns RXF 393 renal. The note with it: 10 µM unless noted.
The next assay has as its system SF-268 CNS. Particulars: 10 µM unless noted.
Another assay deals with SF-295 CNS. The note with it: 10 µM unless noted.
The test system of the next assay is UACC-257 melanoma. The note with it: 10 µM unless noted.
A further assay relates to M14 melanoma. The note with it: 10 µM unless noted.
The next assay deals with NCI-H460 lung. Particulars: 10 µM unless noted.
The next assay relates to HOP-92 NSCLC. Particulars: 10 µM.
The next assay concerns NCI-H522 lung. Particulars: 10 µM.
A further assay deals with K-562 leukemia. The note with it: 10 µM unless noted.
Another assay relates to SF-539 CNS. The note with it: 10 µM unless noted.

SMILES strings stand for the structures. This is part of a sample that, as a whole, favours compounds with a hit. Of some 83,000 tested, about 20% had one in any assay.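 In brief: 96-well plates, 48 h treatment, single concentration, percent growth endpoint.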 Values without a mark were called inactive. Active and inactive are the calls of the source. The calls were made as follows: active = growth percent below 10; inactive = the rest.

As for `Cc1c(C(N)=O)sc2c1c(=O)n(Cc1ccccc1)c1nnc(S(C)(=O)=O)n21`, the growth is 97.1% in the assay with NCI-H23 lung; 96.2% in the assay on NCI-H226 lung; 107% in the assay on NCI-H322M lung; 78.8% in the assay on HOP-62 NSCLC; 102% in the assay with A549/ATCC NSCLC; 108% with 786-0 renal. For the same compound, the growth with COLO 205 colon was 93.8%; in the assay on DU-145 prostate, 101%; with MALME-3M melanoma it was 92.4%; in the assay with MDA-MB-231 breast it was 101%; in the assay on RXF 393 renal, 49.3%; in the assay on SF-268 CNS, 96.7%. Besides, the growth in the assay with SF-295 CNS was 89.4%; in the assay with UACC-257 melanoma, 80.8%; in the assay with M14 melanoma it was 76%.
Take `Cc1ccc2c(O)c(O)cc(NC(C)CCCN)c2n1` (stereo unspecified): the growth with NCI-H23 lung was 20.7%; in the assay on NCI-H226 lung, 111%; with NCI-H322M lung, 26%; with NCI-H460 lung, 107%; in the assay on HOP-92 NSCLC, 84.4%; with NCI-H522 lung it was 22.3%. The growth in the assay on A549/ATCC NSCLC is 84.6%; in the assay with 786-0 renal, 95.8%; in the assay on COLO 205 colon, 32.7%; with DU-145 prostate it was 74.5%; in the assay with K-562 leukemia, 42.1%; in the assay with MALME-3M melanoma, 81.6%. Further, the growth with MDA-MB-231 breast is 57.2%; with RXF 393 renal it was 93.3%; with SF-268 CNS, 92.2%; with SF-295 CNS it was 90.6%; in the assay on SF-539 CNS, 14.6%; in the assay on UACC-257 melanoma, 98.4%.
On to `CCCC(CCC)Oc1ccc(CCCC2=C(O)c3ccccc3C(=O)C2=O)cc1`, for which the growth was 26.9% in the assay with NCI-H23 lung; 32.6% in the assay with NCI-H226 lung; -1.08% (active) in the assay with NCI-H322M lung; 9.9% (active) with NCI-H460 lung; 28.1% in the assay with HOP-92 NSCLC; 30.2% with NCI-H522 lung. For the same compound, the growth with A549/ATCC NSCLC is 32.1%; in the assay with 786-0 renal, 42.2%; with COLO 205 colon it was 43.9%; in the assay on DU-145 prostate, 33.4%; in the assay with K-562 leukemia, 23%; in the assay with MALME-3M melanoma, 57%. The growth in the assay on MDA-MB-231 breast was 54.6%; in the assay on RXF 393 renal, 58.7%; in the assay with SF-268 CNS it was 45.3%; with SF-295 CNS, 28.2%; in the assay with SF-539 CNS, 23.1%; in the assay with UACC-257 melanoma, 40.5%.
Regarding `CC(=O)N1CCN(CCNC(=O)n2cc(-c3ccncc3)c(-c3cc(O)cc(Cl)c3)n2)CC1`, the growth in the assay with NCI-H23 lung is 99.7%; in the assay with NCI-H226 lung, 102%; in the assay with NCI-H322M lung, 106%; in the assay on HOP-62 NSCLC, 94.2%; with A549/ATCC NSCLC, 102%; with 786-0 renal, 67.8%. The growth with COLO 205 colon is 86.8%; in the assay on DU-145 prostate, 89.5%; with K-562 leukemia, 53.5%; with MALME-3M melanoma it was 31.9%; in the assay on MDA-MB-231 breast it was 82.5%; in the assay on RXF 393 renal it was 65.2%. The growth with SF-268 CNS is 96%; in the assay with SF-295 CNS, 80.5%; with SF-539 CNS it was 71.6%; in the assay with UACC-257 melanoma, -34% (active); in the assay with M14 melanoma, 5.16% (active).
With `COC(=O)[C@H](Cc1cn(C)cn1)NC(=O)[C@@H](NC(=O)Nc1cc(C(F)(F)F)cc(C(F)(F)F)c1)C(C)(C)C`, the growth in the assay on NCI-H23 lung was -64.7% [100 µM] (active); in the assay on NCI-H226 lung, 64.7% [100 µM]; in the assay with NCI-H322M lung, -35.3% [100 µM] (active); in the assay on HOP-62 NSCLC, -84.2% [100 µM] (active); in the assay with A549/ATCC NSCLC, 14.8% [100 µM]; in the assay on 786-0 renal, -88.2% [100 µM] (active). Moreover, the growth is -74.6% [100 µM] (active) in the assay with COLO 205 colon; -92.3% [100 µM] (active) with DU-145 prostate; -12.5% [100 µM] (active) in the assay on K-562 leukemia; -86.9% [100 µM] (active) in the assay with MALME-3M melanoma; -89.6% [100 µM] (active) with MDA-MB-231 breast; -87.4% [100 µM] (active) in the assay on RXF 393 renal. Also, the growth is -90.4% [100 µM] (active) with SF-268 CNS, -84.4% [100 µM] (active) in the assay on SF-539 CNS, -74.2% [100 µM] (active) in the assay on UACC-257 melanoma and -85.2% [100 µM] (active) with M14 melanoma.
In the case of `COc1ccc2c(c1)cn1c3ccc(O)cc3[nH]c(=O)c21`, the growth was 23.3% with NCI-H23 lung; 45.9% in the assay on NCI-H226 lung; 41.1% in the assay on NCI-H322M lung; 25.8% in the assay on HOP-62 NSCLC; 26.8% in the assay with A549/ATCC NSCLC; 22.9% with 786-0 renal. Also, the growth with COLO 205 colon was 4.21% (active); with DU-145 prostate, 15.4%; in the assay on K-562 leukemia, -5.1% (active); with MALME-3M melanoma, 62.5%; in the assay with MDA-MB-231 breast, 25.5%; in the assay with RXF 393 renal, -3.01% (active). For the same compound, the growth in the assay with SF-268 CNS was 16.9%; in the assay on SF-295 CNS it was 22.5%; in the assay on SF-539 CNS, -4.58% (active); in the assay on UACC-257 melanoma it was 51.4%; with M14 melanoma, 14.7%.
In the case of `Oc1ccc2ccccc2c1/C=N\Nc1ccccn1`, the growth in the assay with NCI-H23 lung was 0% (active); in the assay on NCI-H226 lung, 9.04% (active); with NCI-H322M lung, -12.6% (active); in the assay on HOP-62 NSCLC, -8.47% (active); in the assay on HOP-92 NSCLC, -15.1% (active); with A549/ATCC NSCLC it was 8.68% (active). Moreover, the growth in the assay with 786-0 renal is -29.3% (active); with COLO 205 colon it was 91%; in the assay on DU-145 prostate, 4.84% (active); with K-562 leukemia, 16.1%; with MDA-MB-231 breast it was 25.1%; in the assay on RXF 393 renal, 18.3%. In addition, the growth in the assay with SF-268 CNS was 16.8%; in the assay on SF-295 CNS it was -42.7% (active); in the assay on SF-539 CNS, -4.88% (active); with UACC-257 melanoma it was 12.9%; with M14 melanoma, -22.5% (active).
For the compound `Cc1ccc(C(=O)Nc2ccc(CN3CCN(C)CC3)c(C(F)(F)F)c2)cc1C#Cc1cncc2ncccc12`, the growth in the assay with NCI-H23 lung is -84.3% (active); in the assay on NCI-H226 lung it was 5.51% (active); in the assay on NCI-H322M lung it was -95.8% (active); in the assay on HOP-62 NSCLC it was -11.7% (active); in the assay with HOP-92 NSCLC it was -30.7% (active); with A549/ATCC NSCLC, -82.1% (active). For the same compound, the growth was -70.5% (active) with 786-0 renal; -88.1% (active) in the assay on DU-145 prostate; -67.4% (active) in the assay with K-562 leukemia; -88.9% (active) in the assay with MALME-3M melanoma; -97% (active) in the assay on MDA-MB-231 breast; -95.7% (active) with RXF 393 renal. In addition, the growth in the assay on SF-268 CNS is -70.6% (active); with SF-295 CNS it was 27.3%; with SF-539 CNS, -98.2% (active); with UACC-257 melanoma it was -64% (active); in the assay on M14 melanoma, -89.5% (active).
With `O=C(N/N=C/c1coc2ccccc2c1=O)c1cc2oc(-c3ccccc3)cc2[nH]1`, the growth in the assay on NCI-H23 lung was 113%; with NCI-H226 lung, 114%; in the assay with NCI-H322M lung, 89.4%; with HOP-62 NSCLC, 95.9%; in the assay with A549/ATCC NSCLC, 105%; in the assay with 786-0 renal, 106%. The growth in the assay with COLO 205 colon is 94.3%; with DU-145 prostate, 93.8%; with K-562 leukemia it was 82.6%; in the assay on MALME-3M melanoma, -5.98% (active); with MDA-MB-231 breast it was 96.8%; in the assay on RXF 393 renal, 82%. The growth was 96.2% in the assay with SF-268 CNS, 103% in the assay on SF-295 CNS, 89.8% in the assay on SF-539 CNS and 118% in the assay with UACC-257 melanoma.
